Test results published in PubChem BioAssay (EPA / NIEHS).
Results filed as inconclusive are left out. Activity calls are given as the source filed them. How the source made its calls: active means hit-call score of the fitted dose curve at least 0.9, where 1 is the maximum; inconclusive means response in the unintended direction; inactive means score below 0.9.

Target: Agonist Androgen Response Element (ARE), AR (gene 367) (UniProt P10275)
Assay: OT_AR_ARELUC_AG_1440: Odyssey Thera (OT) 24-hour CHO-K1 Luciferase Assay for Agonist Androgen Response Element (ARE) (AID 2283379)
Outline: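 Readout: luciferase bioluminescence from CHO-K1 ARE-luc cells, measured 24 h post-dosing; agonism = increased mean luminescence vs DMSO controls, fitted in positive direction.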

Chain of Agonist Androgen Response Element (ARE), AR (gene 367) (P10275 whole entry, looked up): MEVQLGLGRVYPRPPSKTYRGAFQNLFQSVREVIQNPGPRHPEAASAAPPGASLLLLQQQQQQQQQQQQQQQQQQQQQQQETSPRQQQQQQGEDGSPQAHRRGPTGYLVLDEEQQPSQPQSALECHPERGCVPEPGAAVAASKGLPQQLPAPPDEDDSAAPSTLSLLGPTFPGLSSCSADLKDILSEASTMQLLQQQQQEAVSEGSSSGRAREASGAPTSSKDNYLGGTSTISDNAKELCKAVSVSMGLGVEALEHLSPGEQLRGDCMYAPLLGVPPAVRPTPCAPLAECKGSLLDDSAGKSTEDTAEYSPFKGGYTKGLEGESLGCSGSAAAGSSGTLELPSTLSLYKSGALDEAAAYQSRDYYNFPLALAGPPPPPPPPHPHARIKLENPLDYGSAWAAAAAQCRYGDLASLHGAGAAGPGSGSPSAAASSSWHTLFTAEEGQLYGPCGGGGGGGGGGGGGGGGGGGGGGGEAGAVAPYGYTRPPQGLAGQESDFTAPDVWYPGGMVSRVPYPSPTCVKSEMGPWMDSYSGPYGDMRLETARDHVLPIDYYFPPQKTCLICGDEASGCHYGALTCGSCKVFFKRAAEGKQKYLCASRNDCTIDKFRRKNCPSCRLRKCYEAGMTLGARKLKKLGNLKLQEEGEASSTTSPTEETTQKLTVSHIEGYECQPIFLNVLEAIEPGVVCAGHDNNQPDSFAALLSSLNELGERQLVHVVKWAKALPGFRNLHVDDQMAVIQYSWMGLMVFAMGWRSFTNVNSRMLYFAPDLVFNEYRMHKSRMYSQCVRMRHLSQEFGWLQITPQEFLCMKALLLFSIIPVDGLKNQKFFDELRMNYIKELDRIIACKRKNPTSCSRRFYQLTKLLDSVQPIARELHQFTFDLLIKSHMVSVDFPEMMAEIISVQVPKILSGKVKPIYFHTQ

SMILES	outcome	AC50
CC(C)c1ccc2c(C(C)C)cc(C(C)C)c(S(=O)(=O)O)c2c1	inactive	–
Oc1ccc(Cl)cc1Cc1cc(Cl)ccc1O	inactive	–
CCCc1ccc(OC)cc1	inactive	–
CCCCC/C=C\CCC=O	–	1.31 µM (active)
CC(C)=CCC[C@H](C)CCO	–	0.239 µM (active)
O=c1cc(-c2ccccc2)oc2ccccc12	inactive	–
CC(C)(C)c1ccc(-c2ccc(C(C)(C)C)cc2)cc1	inactive	–

Target: Estrogen receptor beta (Homo sapiens) (UniProt Q92731)
Sequence (Q92731 whole entry, looked up, the tested form may be a part): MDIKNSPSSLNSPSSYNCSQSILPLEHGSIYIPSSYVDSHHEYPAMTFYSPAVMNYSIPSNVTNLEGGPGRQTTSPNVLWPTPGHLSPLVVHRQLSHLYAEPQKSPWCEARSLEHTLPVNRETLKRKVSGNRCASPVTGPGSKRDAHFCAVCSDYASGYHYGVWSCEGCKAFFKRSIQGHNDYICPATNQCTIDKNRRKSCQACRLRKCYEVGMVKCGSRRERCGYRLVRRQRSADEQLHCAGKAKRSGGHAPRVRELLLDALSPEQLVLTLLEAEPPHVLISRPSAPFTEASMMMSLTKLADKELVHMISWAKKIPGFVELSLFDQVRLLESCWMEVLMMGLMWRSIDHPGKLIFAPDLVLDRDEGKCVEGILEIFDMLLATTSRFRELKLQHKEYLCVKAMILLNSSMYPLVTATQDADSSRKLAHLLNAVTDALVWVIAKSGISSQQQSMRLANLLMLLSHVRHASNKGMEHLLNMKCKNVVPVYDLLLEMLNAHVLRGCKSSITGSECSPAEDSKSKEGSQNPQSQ
Assay: OT_ER_ERbERb_1440: Odyssey Thera (OT) 24-hour HEK293T Protein-Complementation Assay for Estrogen Receptor-beta/-beta Homodimer (AID 2283380);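 further: fluorescence gain from ER beta LBD homodimer complementation read by laser scanning cytometry; scored as signal increase over DMSO baseline for both agonists and antagonists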
Outline: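 Fluorescence increase, nuclear for agonists or whole-cell for antagonists, relative to DMSO vehicle, quantified by laser scanning cytometer after fixation and Draq5 staining. Readout from 24 h treatment of HEK293T cells carrying complementation-paired ER beta LBD (aa 310-547).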

SMILES	AC50	outcome
COC(=O)c1c(C)cc(O)c(C)c1O	56.4 µM (active)	–
O=C(O)CCCC[C@@H]1SC[C@@H]2NC(=O)N[C@@H]21	–	inactive
O=C(c1ccccc1)C1CCC1	–	inactive
CC(=O)OC(C)C	25.9 µM (active)	–
O=S1(=O)OC(c2ccc(O)cc2)(c2ccc(O)cc2)c2ccccc21	–	inactive
CC(=O)[C@H]1[C@H](C#N)C[C@H]2[C@@H]3CC=C4C[C@@H](O)CC[C@]4(C)[C@H]3CC[C@@]21C	–	inactive
O=S(=O)(O)c1ccccc1C=Cc1ccc(-c2ccc(C=Cc3ccccc3S(=O)(=O)O)cc2)cc1	–	inactive
NC(=O)c1ccccc1O	–	inactive
Oc1ccc(Cl)cc1Cc1cc(Cl)ccc1O	11.9 µM (active)	–
CCCCCCCOC(=O)CCC	–	inactive
CC(C)c1ccc2cc(C(C)C)ccc2c1	–	inactive
CCCCCCCC/C=C\CCCCCCCC(=O)OCCO	–	inactive
CCCc1ccc(OC)cc1	–	inactive
CN(C)c1ccc(N=Nc2ccccc2C(=O)O)cc1	–	inactive
CC/C=C\C/C=C\C/C=C\CCCCCCCC(=O)O	–	inactive
CCCCC/C=C\C/C=C\CCCCCCCC(=O)OC	–	inactive
CC=C1CC2C=CC1C2 (stereo unspecified)	–	inactive
Cc1ccc(N/N=c2\c(=O)cc/c(=N/Nc3ccc(S(=O)(=O)O)cc3)c2=O)c(C)c1	–	inactive
CC(C)=CCC[C@H](C)CCO	–	inactive
CCCCCCCCCCCCCOP(=O)(O)O	–	inactive
O=c1cc(-c2ccccc2)oc2ccccc12	49.2 µM (active)	–
O=C1CCCC1	–	inactive
CC(C)(C)c1ccc(-c2ccc(C(C)(C)C)cc2)cc1	–	inactive
CN(C)c1ccc(C(=N)c2ccc(N(C)C)cc2)cc1	–	inactive
